Compound activity deposited in PubChem BioAssay by Sanford-Burnham Center for Chemical Genomics.
This is one part of a sample in which hits are shown more often than they occur.
ER stress death = ER stress cell death inhibition; actives 0.33% (n = 48,000); CSM14.1 thapsigargin ER stress survival, ATP luminescence; relative survival (cellular ATP), % at 15 µg/mL (by protocol);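 active = survival measured by cellular ATP above 50% at 15 µg/ml in the first screen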;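 also: cell death triggered by about 15 µM thapsigargin; ATP read 24 h after thapsigargin was added; plate controls were thapsigargin with DMSO for no effect and DMSO without thapsigargin for full effect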
Active calls of the source: *.

SMILES	ER stress death
CCCCc1ccc(NC(=O)c2ccc([N+](=O)[O-])o2)cc1	3.3
COc1cc2c(cc1OC)C(CC(=O)Nc1ccc(C)cc1C)=NC(C)(C)C2	53.0*
Cc1ccc(S(=O)(=O)NC(Cc2ccccc2)C(=O)NCCc2c[nH]c3ccccc23)cc1 (configuration not stated)	-0.5
COc1ccc(C2Nc3ccccc3C(=O)N2Cc2ccco2)cc1Cn1nnc2ccccc21 (configuration not stated)	28.2
CCOC(=O)c1c(NC(=O)/C=C/c2ccc3c(c2)OCO3)sc(C(C)=O)c1C	11.7
